RGS12 GoLoco inh = qHTS Assay for Inhibitors of RGS12 GoLoco Motif Activity (Red Fluorophore); Gai1:RGS12 GoLoco peptide FP, rhodamine, 10 min; Potency, µM (doses to about 61.6 µM), inactives show at the top dose activity, negative = inhibition, most hits filed as inhibitors; hit rate 0.44% among 230,000; AID 880, 2007; active = well fitted inhibition curve with a large enough effect, not every such curve was filed as active; inactive = no such curve, though single readings can be large or run the other way; note: potency is the fitted concentration of half-maximal effect; nearly all actives have a fitted effect of over 30% in size
PI5P4K alpha inh = qHTS for Inhibitors of phosphatidylinositol 5-phosphate 4-kinase (PI5P4K). PI5P4Kalpha enzyme, ADP-Glo luminescence, 60 min; hits give low values. max response, %. hit rate 1.2% among 330,000. AID 652105, 2013; active = max response of -50% or lower; inconclusive = between -30% and -50%; inactive = -30% or higher; note: value at the top dose of about 77 µM
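Luminescence from ADP-Glo served as readout of PI5P4Kalpha activity in a qHTS format. Reaction: enzyme, substrate, compound, ATP at 5 microM final, 60 min at RT.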
PI4K2A block = qHTS for small molecular inhibitors of PI4K2A. Phosphatidylinositol 4-kinase type 2-alpha (Homo sapiens), Q9BTU6. purified PI4K2A, ADP-Glo luminescence, 1 h; hits give low values. activity change, negative = inhibition, % at 76.9 µM. hit rate 0.13% among 420,000; in the data active = activity change below about -50%; inconclusive = mostly about -30% to -49%;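 note: -100% = wells without enzyme as full effect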
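In this quantitative HTS, ADP production by PI4K2A was quantified luminescently after 1 h at ambient temperature; 100 microM adenosine served as plate-quality control.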
Pin1 inh = qHTS Assay to Find Inhibitors of Pin1; Potency, µM (doses to about 115 µM), for inactives: top-dose activity, negative = inhibition, most hits filed as inhibitors; Pin1 FP peptide displacement, HiFluor488, 10 min; Peptidyl-prolyl cis-trans isomerase NIMA-interacting 1 (Homo sapiens), Q13526; hit rate 0.009% among 390,000; active = well fitted inhibition curve with a large enough effect in the polarisation, with a control signal flat, not every such curve was filed as active; inconclusive = small, poorly fitted or top-dose-only effect, or effect the other way, or a change in a side signal; inactive = no such curve, though single readings can be large or run the other way; the % refers to the polarisation; note: potency is the fitted concentration of half-maximal effect
GCN5L2 inh = qHTS Assay for Inhibitors of GCN5L2; Histone acetyltransferase KAT2A (Homo sapiens), Q92830; GCN5L2 HAT assay, ThioGlo1 CoA-SH fluorescence; Potency, µM (titrated, usually from 58.9 µM), without a hit: at the highest dose activity change, negative = inhibition, most hits filed as inhibitors; hit rate 0.21% among 390,000; AID 504327, 2011; note: potency is the fitted concentration of half-maximal effect
Target sequence (Q92830 whole entry, looked up): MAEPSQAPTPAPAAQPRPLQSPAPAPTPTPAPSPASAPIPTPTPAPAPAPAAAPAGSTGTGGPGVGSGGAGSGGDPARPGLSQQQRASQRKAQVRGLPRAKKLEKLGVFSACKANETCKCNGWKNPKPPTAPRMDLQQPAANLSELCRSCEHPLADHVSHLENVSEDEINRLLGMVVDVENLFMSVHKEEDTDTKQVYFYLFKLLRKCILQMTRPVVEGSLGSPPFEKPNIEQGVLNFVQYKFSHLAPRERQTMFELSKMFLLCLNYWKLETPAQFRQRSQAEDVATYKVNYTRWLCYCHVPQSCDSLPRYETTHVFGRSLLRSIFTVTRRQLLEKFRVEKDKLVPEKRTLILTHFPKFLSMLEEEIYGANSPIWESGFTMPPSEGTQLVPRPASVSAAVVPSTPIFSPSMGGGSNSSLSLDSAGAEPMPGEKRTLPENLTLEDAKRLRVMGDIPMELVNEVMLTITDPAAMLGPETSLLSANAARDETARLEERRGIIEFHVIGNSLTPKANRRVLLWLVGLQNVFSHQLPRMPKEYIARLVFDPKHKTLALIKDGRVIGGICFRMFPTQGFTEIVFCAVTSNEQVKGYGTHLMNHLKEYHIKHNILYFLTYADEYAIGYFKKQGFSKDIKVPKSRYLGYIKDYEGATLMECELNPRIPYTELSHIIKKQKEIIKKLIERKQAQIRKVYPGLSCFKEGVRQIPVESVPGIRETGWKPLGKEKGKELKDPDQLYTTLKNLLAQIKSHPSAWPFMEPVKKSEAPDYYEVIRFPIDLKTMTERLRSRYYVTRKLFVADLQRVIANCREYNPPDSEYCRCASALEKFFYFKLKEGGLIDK
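Enzyme at 20nM final was mixed with library compounds for 15 min at room temperature. Peptide H3(1-25) at 75uM, acetyl-CoA at 70uM and ThioGlo1 at 50uM were then added. Plates were read immediately and after 20 min (Ex340nm/Em540nm).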
Tb PGK inh = qHTS Assay to Find Inhibitors of Phosphoglycerate Kinase | PGK/GAPDH coupled, Kinase-Glo luminescence, 60 min | Potency, µM (titrated, usually from 57.5 µM), without a hit: at the highest dose activity change, negative = inhibition, most hits filed as inhibitors | hit rate 0.043% among 380,000; note: potency is the fitted concentration of half-maximal effect; nearly all actives have a fitted effect of over 60% in size
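Luminescent ATP detection (Kinase-Glo Plus) follows a 60-minute room-temperature incubation, with wells lacking PGK as controls. Buffer: 100 mM TEA (pH 7.6), 5 mM MgCl2, 0.01% Tween-20. Coupling enzyme GAPDH (100 nM final) supplies unstable 1,3-BPG in-well.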
Active calls of the source: *; i = inactive; u = inconclusive; x = no result shown. Hits are enriched below; roughly 1.2% of the tested compounds scored in any of these assays. Unless noted, calls come from the whole dose curve; as a rule, active = well fitted curve in the direction sought with a large enough effect; inconclusive = small, poorly fitted or top-dose-only effect, or another doubt; inactive = no such curve, though single readings can be large; an effect the other way counts as inactive or inconclusive. Unless noted, % is set by controls: 0 for no effect and ±100 for the full control effect.

SMILES | RGS12 GoLoco inh | PI5P4K alpha inh | PI4K2A block | Pin1 inh | GCN5L2 inh | Tb PGK inh
CCCCCCCN1CCN=C1Nc1ccccc1 | x | -6 | -1 | 0% | 3% | -2%
O=[N+]([O-])c1cc(/C=N/Nc2nc3ccccc3[nH]2)c(O)cc1O | 215% | -73* | -5 | -3% | -22% | u
NC(=O)Cc1ccc(C(=O)CSc2nnc(-c3ccncc3)n2C2CC2)s1 | x | -78* | u | u | -18% | -11%
CC(/C=C/c1ccccc1F)=N\NC(=O)c1ccc(Cl)cc1 | 11% | -68* | -1 | -7% | -6% | i
C/C=C\C=C\C(=O)Nc1cccc(C2=NOC3(C2)C[C@@H](C(N)=O)N(C(=O)C(c2ccccc2)c2ccccc2)C3)c1 (stereo partly specified) | -26% | -65* | -2 | 48% | 21% | -2%
Cc1ccc(SCCC(=O)NC(C)C)cc1 | -6% | x | -3 | 4% | -3% | 7%
COc1ccc(-c2cc(=O)oc3cc(O)ccc23)cc1 | x | 1 | 0 | 7% | -2% | i
N#CC1=C(N)Oc2ccc3ccc(O)cc3c2C1c1ccsc1 (stereo unspecified) | 13µM* | -20 | 2 | u | -8% | -14%
Nc1cc2c(cc1[N+](=O)[O-])OCO2 | 2% | -60* | -9 | u | -21% | -14%
CC(C)c1ccc(S(=O)(=O)/N=C2/C=C(Sc3ncn[nH]3)C(=O)c3ccccc32)cc1 | -40% | -79* | -55* | x | u | -11%
COc1ccc(/C(C)=N/NC(=O)CNC(=O)CCc2ccccc2)c(OC)c1 | -2% | -1 | 3 | 2% | -11% | -1%
CN(C)c1ccc(N=Nc2nc3ccccc3n2C)cc1 | 113% | -59* | -70* | 24% | -13% | 14µM*
CCOc1ccc(N2CC(C(=O)Nc3cccnc3)CC2=O)cc1 (stereo unspecified) | x | -2 | -1 | -3% | 0% | i
COc1ccc2nc(N3C(=O)C(O)=C(C(=O)c4ccco4)C3c3ccc(C)o3)sc2c1 (stereo unspecified) | x | -50* | -4 | u | -11% | -12%
CCCc1cc(=O)oc2c3c(c(Cl)cc12)OCN(CCCO)C3 | x | x | x | x | 13µM* | x
O=C(CSc1n[nH]c(=O)[nH]c1=O)Nc1ccc2c(c1)C(=O)c1ccccc1C2=O | -10% | -59* | -17 | x | u | u
COc1cc(N/N=C/c2ccccc2O)ncn1 | 35% | -23 | -10 | 3% | -3% | -9%
CCSC1=NC(=O)/C(=C2/C=Cc3ccccc3N2CC)S1 | 1.3µM* | -2 | -6 | 13% | -22% | -14%
Oc1ccccc1/C=N/n1c(-c2ccccc2)n[nH]c1=S | x | -3 | 6 | 0% | -3% | -1%
Fc1ccc(N=C2NN=C(c3cc(F)ccc3F)CS2)cc1 | 20% | -13 | -1 | -1% | -19% | -9%
Cc1c(N=Cc2cc(Br)cc(Br)c2O)cccc1C(=O)O | 47% | -58* | -23 | u | -17% | u
COc1ccc(-c2n[nH]c(=S)o2)c(OC)c1 | 6% | -86* | -8 | 2% | -3% | 6%
O=C1CCN(CCCc2ccccc2)CCN1[C@H](CO)Cc1ccccc1 | x | 3 | -2 | -18% | 0% | -8%
Cc1c(N=C2SCC(=O)N2/N=C\c2ccc(Br)cc2)c(=O)n(-c2ccccc2)n1C | -3% | -5 | 0 | 1% | 2% | -9%
Nc1nc(-c2ccc3c(c2)OCCO3)c(CC(=O)O)s1 | x | -10 | -3 | 8% | 35µM* | -2%
SMILES | RGS12 GoLoco inh | PI5P4K alpha inh | PI4K2A block | Pin1 inh | GCN5L2 inh | Tb PGK inh
CCOC(=O)[C@@]12CCCC3=C1N(CCC3)C(=O)[C@H]2CC(=O)N1CCC(c2ccccc2)CC1 | x | x | -5 | x | x | x
OC(c1ccc(Cl)c(Cl)c1)c1ncc(-c2ccc(C(F)(F)F)cc2)[nH]1 (stereo unspecified) | x | -16 | -5 | x | x | x
Cc1ccc(/C=C/c2nc3ccccc3n2S(=O)(=O)c2ccc(Br)cc2)cc1 | x | x | -63* | 12% | -6% | 0%
COc1ccccc1Nc1n[nH]c(=S)s1 | -4% | -78* | -1 | -2% | 6.3µM* | -1%
Nn1c(Nc2ccccc2)nc2sc3c(c2c1=O)CCC3 | -4% | -13 | 3 | 11% | -1% | 0%
N/C(Cc1cccc2ccccc12)=N\OC(=O)c1ccc2c(c1)OCO2 | 10% | -23 | -5 | -10% | 0% | 3%
N=C1/C(=C\c2ccc(Br)o2)C(=O)N=C2SC(CC(=O)N3CCCCC3)=NN12 | x | -66* | -9 | -15% | u | -15%
CCC(C)c1ccc(S(=O)(=O)N2CCN(C(C)C(=O)NC3CCCC3)CC2)cc1 (stereo unspecified) | x | 5 | 4 | 8% | -2% | -2%
Oc1cc2c(cc1O)C(c1ccccc1)CNCC2 (stereo unspecified) | -21% | 1 | 2 | 0% | -7% | i
CCO[C@@H]1OC(C(=O)NCc2nc3ccccc3[nH]2)=C[C@H](c2cn(C(C)=O)c3ccccc23)[C@H]1CCCO | 43% | 0 | -1 | 2% | -12% | -3%
COc1cc(/C=C2/SC(=Nc3ccc(O)cc3)NC2=O)cc(OC)c1O | 88% | -51* | -3 | 21% | -12% | -5%
S=C1NC(c2ccccc2)N2C(=S)NC(c3ccccc3)N12 (stereo unspecified) | 7% | -81* | -7 | -12% | 28µM* | 8%
Cc1ccc(CNC(=O)CCC(=O)N2CCSc3ccccc32)cc1 | x | x | 4 | -2% | 0% | -3%
Cc1ccc(/C=C/C(=O)NCCc2ccccc2)o1 | x | -60* | -1 | 4% | -4% | -6%
COc1ccc(S(=O)(=O)Nc2cccc3c2O[C@H](CN(C)C(=O)NC2CCCCC2)[C@@H](C)CN([C@H](C)CO)C3=O)cc1 | x | 3 | -4 | -3% | -2% | -6%
CN(Cc1ccco1)c1cc(-c2ccc3c(c2)OCO3)ncn1 | -12% | x | x | x | 28µM* | x
CCCCCC(=O)Nc1cc(S(=O)(=O)O)cc2cc(S(=O)(=O)O)cc(O)c12 | x | -86* | -59* | u | x | 1.1µM*

High-throughput results as filed in PubChem BioAssay.
